Assay results reported in the supplement of paper PMC13380429.

Tests used:
[1] = tested on: Vero E6 infected with SARS-CoV-2; experiment: morphology score (similarity to uninfected cells); higher = more like uninfected cells; settings: 24 h
[2] = tested on: Vero E6 infected with SARS-CoV-2; experiment: SARS-CoV-2 infection rate relative to infected DMSO; higher = more infection, active = 60 or less; settings: 24 h

Structure (SMILES): Nc1ccc(S(=O)(=O)Nc2nccs2)cc1 [sulfathiazole] (10 µM)
- morphology score [1]: 0.0413
- SARS-CoV-2 infection rate [2]: 114% (inactive)

Structure (SMILES): O[C@@H](COc1cccc2ncccc12)CN1CCN([C@@H]2c3ccccc3[C@@H]3[C@H](c4ccccc42)C3(F)F)CC1 [zosuquidar] (0.833333 µM)
- morphology score [1]: 0.0321
- SARS-CoV-2 infection rate [2]: 108% (inactive)

Structure (SMILES): COc1ccccc1Oc1c(NS(=O)(=O)c2ccc(C)cn2)nc(-c2ccncc2)nc1OC (10 µM)
- morphology score [1]: 0.183
- SARS-CoV-2 infection rate [2]: 85.5% (inactive)

Structure (SMILES): CCOC(=O)/C=C(C)/C=C/C=C(C)/C=C/c1c(C)cc(OC)c(C)c1C [etretinate] (10 µM)
- morphology score [1]: -0.112
- SARS-CoV-2 infection rate [2]: 92.5% (inactive)

Structure (SMILES): CCCN1CCCC(c2cccc(O)c2)C1 (stereo in doubt) [preclamol] (10 µM)
- morphology score [1]: -0.1
- SARS-CoV-2 infection rate [2]: 114% (inactive)

Structure (SMILES): Cc1nc(NC(=O)N2CCC[C@H]2C(N)=O)sc1-c1ccnc(C(C)(C)C(F)(F)F)c1 [alpelisib] (10 µM)
- morphology score [1]: 0.0577
- SARS-CoV-2 infection rate [2]: 113% (inactive)

Structure (SMILES): CC(Cc1ccccc1)(NC(=O)CN)c1ccccc1 (stereo unspecified) [remacemide] (10 µM)
- morphology score [1]: -0.124
- SARS-CoV-2 infection rate [2]: 113% (inactive)

Structure (SMILES): Cc1coc2c1C(=O)C(=O)c1c-2ccc2c1CCCC2(C)C [tanshinone-IIA] (10 µM)
- morphology score [1]: 0.159
- SARS-CoV-2 infection rate [2]: 102% (inactive)
